# Laboratory results: PubChem BioAssay AID1117283 (Broad Institute, 2014)
# Potency and affinity values are given separately. Calls of active or inactive are those of the source.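 Rule for the calls: active = fluorescent signal decreased by at least 40%; inconclusive = no clear call, values can overlap the other calls; inactive = the rest, including activity opposite to the expected direction.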
# Assay: inhibition of fibronectin matrix deposition – AH1F cells, Alexa488-fibronectin fluorescence, cherry-pick, set 2, dose response (AID 1117283);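 note: AH1F fibroblasts given Alexa488-labelled fibronectin at 24 nM final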
# Details: AH1F fibroblasts, overnight; series mostly up to 35 µM
structure (smiles),measurement,value
C=C1C(=O)O[C@@H]2C[C@@H](C)[C@@H]3C=CC(=O)[C@@]3(C)[C@@H](O)[C@H]12,outcome,inactive
